Assay results reported in the supplement of paper PMC10981050.
Counter-ions that a name gives are not always drawn.

System: MARIMO
Experiment: cell viability relative to vehicle control; higher = less cytotoxic
Details: 10 µM; SRSF2 genotype: SRSF2 P95H/wt
In short: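 Screening covered the Selleck bioactive, kinase and epigenetic probe libraries, less identity-inconsistent compounds, on CRISPR-edited mutant clones and isogenic wild-type clones of four leukaemia lines. Cells, at 2000 per well in 50 µL medium, received a single 10 µM acoustically dispensed dose. After 48 h the supernatant was removed and CellTiter-Glo luminescence was read. Viability was analysed in Genedata Screener as percent of the on-plate vehicle control.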

| SMILES | cell viability [%] |
| --- | --- |
| CN1CCN2c3ncccc3Cc3ccccc3C2C1 (centres undefined) [Mirtazapine (Remeron, Avanza)] | 93.2 |
| NCCCCCN [Cadaverine] | 100 |
| CCN1CCN(Cc2ccc(C(=O)Nc3ccc(C)c(Oc4ccc5c(c4)CC(=O)N5)c3)cc2C(F)(F)F)CC1 | 70.5 |
| O=C(O)c1cc(C(=O)O)c2c(n1)C(=O)C(=O)c1cc(C(=O)O)[nH]c1-2 [Pyrroloquinoline Quinone Disodium Salt] | 94.1 |
| CC(C)C(=O)Nc1ccc([N+](=O)[O-])c(C(F)(F)F)c1 [Flutamide (Eulexin)] | 90.3 |
| O=C(Cc1ccccc1)Nc1nnc(CCSCCc2nnc(NC(=O)Cc3ccccc3)s2)s1 | 75.9 |
| CCn1nc(C2CCN(C(=O)CCO)CC2)nc1-c1cnc(N)c(-c2nnc(C(C)(C)C)o2)n1 | 57.5 |
| OC[C@H]1O[C@@H](Oc2cc(O)cc(/C=C/c3ccc(O[C@@H]4O[C@H](CO)[C@@H](O)[C@H](O)[C@H]4O)cc3O)c2)[C@H](O)[C@@H](O)[C@@H]1O [Mulberroside A] | 95.3 |
| O=C(C[S+]([O-])Cc1ccco1)NC/C=C\COc1cc(CN2CCCCC2)ccn1 (centres undefined) [Lafutidine] | 104 |
| Cn1cc(CNCC2CCN(c3ncc(C(=O)NO)cn3)CC2)c2ccccc21 | 7.96 |
| NC(=O)c1ccc(I)c([N+](=O)[O-])c1 [Iniparib (BSI-201)] | 97.6 |
| COc1cc(C=O)ccc1OC(C)=O [Acetylvanillin] | 104 |
| C=CS(=O)(=O)NC1CCN(C(=O)CNc2cc(I)c(Cl)cc2OC)CC1 [K-Ras(G12C) inhibitor 9] | 36.4 |
| CN1CCN(C(=O)c2cc3cc(Cl)ccc3[nH]2)CC1 | 100 |
| OC[C@H]1O[C@H](OC[C@H]2O[C@H](O[C@]3(CO)O[C@H](CO)[C@@H](O)[C@@H]3O)[C@H](O)[C@@H](O)[C@@H]2O)[C@H](O)[C@@H](O)[C@H]1O [Raffinose] | 97.2 |
| Cc1cc(C)nc(O)n1.O=C(Nc1ccc([N+](=O)[O-])cc1)Nc1ccc([N+](=O)[O-])cc1 [Nicarbazin] | 97 |
| O=c1cc(-c2ccc(O)c(O)c2)oc2cc(O)c([C@@H]3O[C@H](CO)[C@@H](O)[C@H](O)[C@H]3O)c(O)c12 [Homoorientin] | 83.8 |
| Clc1ccc(C(Cn2ccnc2)OCc2ccc(Sc3ccccc3)cc2)c(Cl)c1 (centres undefined) [Fenticonazole nitrate] | 62.4 |
| O=c1cc(N2CCOCC2)oc2c(-c3ccc4c(c3)OCCO4)csc12 | 36.4 |
